# Screening results as filed in PubChem.
# The list is not random: actives were taken first. Their share in the collection is about 2.8%.
# CF NFkB block: cystic fibrosis NF-kB activation inhibition; KKLEB NF-kB-GFP reporter, PAF-induced, GFP fluorescence overnight; inhibition, % at 5 µM; 0.86% of 360,000 active;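 active means at least 50% inhibition at 5 µM, scaled per plate between neutral and stimulator controls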;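 further: PAF is a Pseudomonas aeruginosa culture filtrate used as stimulus; plate controls were PAF-stimulated DMSO wells for no effect and unstimulated DMSO wells for full effect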
# KKLEB cytotox: CF airway cell cytotoxicity counter-screen | KKLEB CF airway cells viability, ATPlite luminescence, overnight; hits give low values; cells stimulated with P. aeruginosa culture filtrate | activity change (cytotoxicity), % at 5 µM | 0.36% of 360,000 active;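 active means corrected activity change at or below -50% at 5 µM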
# MITF TRPM1 inh: MITF TRPM1 promoter inhibition in SK-MEL-5 cells | SK-MEL-5 TRPM1 promoter luciferase, 24 h | inhibition, % at 12.5 µM | 0.83% of 330,000 active;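 active means mean inhibition across replicates of 60% or more, whatever share of single replicates reaches that level; inconclusive means some that reach 60%, reason not given; inactive means mean inhibition across replicates below 60%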
# Peg3 prom inh-1: Peg3 promoter activity inhibition; HeLa PEG-Prom luciferase reporter, luminescence, overnight; 1.7% of 360,000 active; inhibition, % at 20 µM;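 active means inhibition of at least 50% at 20 µM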
# Shn3 3UTR inh: Schnurri-3 reporter inhibition in Clone20 osteoblasts; AID 588674; inhibition, % at 12.5 µM; Clone20 osteoblast Shn3 3'UTR firefly luciferase, 24 h; 0.52% of 360,000 active;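 active means mean inhibition of at least 75% with every replicate also reaching 75%; inconclusive means mean inhibition at least 75% but some replicate below; inactive means mean inhibition below 75%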;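 further: 0% = median of neutral control wells and 100% = pilot-screen positive control compound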
# HIF-2a block: blocks HIF-2a reporter activity; 0.72% of 360,000 active; inhibition, % at 18.8 µM; AID 624352; 786-0 RCC cells HIF-2a reporter, luciferase luminescence, overnight;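 active means inhibition of the luminescence signal of 40% or more relative to plate controls, in a single-dose primary screen at 18.75 µM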
# Peg3 prom inh-2: confirmation of Peg3 promoter inhibitors | AID 602417 | shares compounds with Peg3 prom inh-1 | HeLa PEG-Prom luciferase reporter, luminescence, overnight | inhibition, % at 20 µM | 84% of 1,300 active;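 active means at 20 µM dose, 40% or more inhibition averaged across four replicates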
# Active calls of the source: *; ? = inconclusive; . = not tested or not shown.
SMILES,CF NFkB block,KKLEB cytotox,MITF TRPM1 inh,Peg3 prom inh-1,Shn3 3UTR inh,HIF-2a block,Peg3 prom inh-2
O=c1[nH]c2ccccc2n1C1CCN(C(c2nnnn2Cc2ccccc2)C2CC2)CC1 (stereo not drawn),86.1*,-79.2*,.,75.6*,48.5,-24.9,.
COc1cc(/C=C/c2nc3ccccc3c(=O)n2-c2ccc(O)cc2)ccc1O,-39.7,-6.8,4.9,42.2,-21.7,7.2,.
CCN(CCCl)c1cc(CN(C)C)cc(NC(=O)c2ccc(C(=O)Nc3cc(CN(C)C)cc(N(CC)CCCl)c3)cc2)c1,79.7*,-88.9*,98.0*,101.5*,96.2*,70.0*,99.3*
CC12CC[C@H]3[C@@H](CCC4(O)C[C@H](O)CCC34/C=N/NC(=O)c3ccccc3[N+](=O)[O-])C1(O)CCC2C1=CC(=O)OC1 (stereo partly drawn),4.0,11.2,7.3,66.7*,0.6,21.9,.
CS(=O)(=O)c1ccc(C(=O)N2CCC(C(=O)O)(c3ccccc3)CC2)cc1,-1.4,-17.7,3.9,-0.8,-0.4,2.4,.
N#CC(C#N)=C(C#N)c1ccc(Nc2ccccc2)cc1,52.7*,-14.2,0.3,31.9,4.0,10.7,.
Cn1c(O)c(C=Nc2ccc(F)cc2)c(=O)[nH]c1=O,-11.4,13.4,8.7,74.1*,-1.4,7.0,.
COC(=O)C1=C(c2ccc(F)cc2OCc2ccccc2)C[C@@H]2CC[C@H]1N2C(=O)N1CCOCC1,2.2,12.0,14.7,1.7,-6.2,10.7,.
O=c1[nH]c2ccccc2n1C1CCN(C(c2ccccc2OC(F)(F)F)c2nnnn2Cc2ccccc2)CC1 (stereo not drawn),82.4*,-54.1*,.,92.2*,-8.9,-51.3,.
CCNC(=O)[C@H]1O[C@@H](n2cnc3c(N)ncnc32)[C@H](O)[C@@H]1O,-10.2,-4.5,4.8,-4.3,7.9,5.6,.
CCOC(=O)C1(c2ccccc2)CCN(CCC(=O)Nc2cccc(Br)c2)CC1,-0.4,2.4,18.6,59.0*,31.2,9.5,.
O=Cc1cn(Cc2ccc(Br)cc2)c2ccccc12,13.3,7.7,19.8,77.5*,29.6,12.8,73.9*
O=C(NCCO)c1nsnc1NCCCl,14.4,-0.9,1.4,-3.4,7.3,8.2,.
COC(=O)C1=C(c2ccc3ccccc3c2)C[C@@H]2CC[C@H]1N2C(=O)NCC1CC1,8.6,2.2,6.2,-5.9,88.8*,13.9,.
Cc1cccc(N2C(=O)NC(=O)/C(=C\C=C\c3ccco3)C2=O)c1,87.5*,-9.1,98.2*,44.8,97.6*,39.0,.
C=CCN1C(=O)NC(=O)/C(=C/c2ccc(OC)c(CSc3ccccn3)c2)C1=O,0.0,15.1,3.3,12.0,11.6,-6.0,.
CSCCC(c1nnnn1C1CCCC1)N1CCC(n2c(=O)[nH]c3ccccc32)CC1 (stereo not drawn),0.9,-4.0,.,27.1,-3.4,-16.7,.
COC(=O)C1=C(c2ccc(F)cc2OCc2ccccc2)C[C@@H]2CC[C@H]1N2C(=O)NCc1ccc(F)cc1,-2.1,-2.0,-1.9,14.6,30.9,8.9,.
COc1ccc2c(c1OC)CN1CCc3cc4c(cc3[C@H]1C2)OCO4,-28.7,5.0,-10.1,-28.9,19.3,-34.1,.
N#Cc1cn(C2OC(CO)C(O)C2O)c2ncnc(N)c12 (stereo not drawn),95.5*,-34.5,58.5,95.7*,82.5,30.7,.
CC=CC(C)=CC(C)C(=O)CC(O)CC1CC(=O)NC(=O)C1 (stereo not drawn),26.1,-11.5,.,34.6,21.9,29.7,.
COC(=O)c1cn(Cc2ccc(F)cc2)c2ccccc12,-6.0,-0.3,.,4.0,-24.4,-5.3,.
O=C(O)C1C2c3ccccc3C(=O)C1(C(=O)O)c1ccccc12 (stereo not drawn),-11.7,9.9,1.1,2.0,-1.3,0.7,.
COC(=O)C1=C(c2ccc(F)cc2OCc2ccccc2)C[C@@H]2CC[C@H]1N2C(=O)NC1Cc2ccccc2C1,5.5,-8.1,17.2,20.8,86.8*,12.4,.
